PubChem BioAssay AID743105 (Vanderbilt Specialized Chemistry Center, 2013)
Unmarked numbers belong to inactive results. The rule behind the calls is not given here.

Biological target: Muscarinic acetylcholine receptor M4 (Homo sapiens) (UniProt P08173)
Assay: off-target M4 muscarinic calcium response – cell-based, CHO-K1 hM4/Gqi5, Fluo-4 calcium flux, ACh EC20, counter-screen for M5 NAM project (AID 743105)
Details: series mostly up to 30 µM; response, % of max ACh: at the top concentration

Sequence of Muscarinic acetylcholine receptor M4 (Homo sapiens) (P08173 whole entry, looked up): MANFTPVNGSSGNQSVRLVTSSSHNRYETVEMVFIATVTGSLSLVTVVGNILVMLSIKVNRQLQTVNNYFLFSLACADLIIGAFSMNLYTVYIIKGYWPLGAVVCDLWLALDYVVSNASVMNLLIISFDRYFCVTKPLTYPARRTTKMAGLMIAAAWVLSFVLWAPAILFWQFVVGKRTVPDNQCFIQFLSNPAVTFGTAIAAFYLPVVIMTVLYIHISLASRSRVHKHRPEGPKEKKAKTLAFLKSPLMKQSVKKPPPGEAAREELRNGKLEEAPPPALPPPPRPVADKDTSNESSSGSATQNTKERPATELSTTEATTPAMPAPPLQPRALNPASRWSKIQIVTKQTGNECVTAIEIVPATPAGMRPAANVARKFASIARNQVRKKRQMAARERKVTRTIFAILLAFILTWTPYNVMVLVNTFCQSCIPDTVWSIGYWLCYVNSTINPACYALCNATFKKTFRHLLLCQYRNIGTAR

Structure (SMILES) | response, % of max ACh
O=C(c1ccc(F)cc1)N1CCN2C(=O)c3ccccc3C12c1ccccc1 (stereo not given) | 71.3
O=C(c1cc(F)cc(F)c1)N1CCN2C(=O)c3ccccc3C12c1ccc(Cl)cc1 (stereo not given) | 86.8
O=C(c1ccc(F)c(F)c1)N1CCN2C(=O)c3ccccc3C12c1ccccc1 (stereo not given) | 94.7
O=C(c1ccc(F)c(F)c1)N1CCN2C(=O)c3ccccc3C12c1ccc(Cl)cc1 (stereo not given) | 92.4
O=C(c1ccc(F)c(F)c1)N1CCN2C(=O)c3ccccc3[C@@]12c1ccc(Cl)cc1 | 88
